# Laboratory results reported in PubChem BioAssay (NCATS).
# “And” between values parts separate entries of the source, which are not always exact repeats. Identical values can stand only once. A number with no mark means an inactive call. Records with an inconclusive call do not appear. The source made the active and inactive calls.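 How the source made its calls, unless noted: active means compounds whose dose series gives a full or clear partial fitted curve of increased nuclear translocation; inconclusive means weak partial curve or effect only at the top dose; inactive means no dose-dependent translocation response.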
# Tests used:
# [1] = NFAT Signaling Pathway (AID 444; active means well fitted curve in either direction with a large enough effect, not every such curve was filed as active;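 further: carbachol stimulus at about its EC50 of 1 µM final; on the % scale 0 is the no-effect control and ±100 the full control effect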); details: Jurkat NFAT-bla M1, carbachol, beta-lactamase ratio, 5 h; at 17.2 µM (top of the series)
# Summary of the method: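 Jurkat cells with NFAT-driven β-lactamase reporter and co-expressed M1 receptor, stimulated with carbachol (final 1 uM, ~EC50), compound titration, 5 h at 37 °C. CCF4 loaded 1 h at RT; 460/530 nm ratio gave %activity and AC50.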
# [2] = Stat Signaling Pathway (AID 446; active means well fitted curve in either direction with a large enough effect, not every such curve was filed as active;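 further: ME-180 cervical cancer cells given 40 pM IL-6 alongside compound; SIE-controlled beta-lactamase reporter measured as 460/530 nm FRET emission ratio; on the % scale 0 is the no-effect control and ±100 the full control effect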); details: ME-180 (cervical carcinoma) SIE beta-lactamase reporter, IL-6 stimulated, 5 h
# Summary of the method: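 Emission at 460 and 530 nm (excitation 405 nm) reports SIE-controlled beta-lactamase in ME-180 cells. Cells received compound with 40 pM IL-6 for 5 hrs at 37 C; data scaled between 300 pM IL-6 and 125 nM JAK-inhibitor controls.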
# [3] = target: Glucocorticoid receptor (Homo sapiens) (UniProt P04150); experiment: GR-GFP Redistribution (AID 450); details: U2OS GR-GFP nuclear translocation, laser cytometry, 2 h; further: potency means the concentration at half of the fitted maximal effect
# Sequence of Glucocorticoid receptor (Homo sapiens) (P04150 whole entry, looked up): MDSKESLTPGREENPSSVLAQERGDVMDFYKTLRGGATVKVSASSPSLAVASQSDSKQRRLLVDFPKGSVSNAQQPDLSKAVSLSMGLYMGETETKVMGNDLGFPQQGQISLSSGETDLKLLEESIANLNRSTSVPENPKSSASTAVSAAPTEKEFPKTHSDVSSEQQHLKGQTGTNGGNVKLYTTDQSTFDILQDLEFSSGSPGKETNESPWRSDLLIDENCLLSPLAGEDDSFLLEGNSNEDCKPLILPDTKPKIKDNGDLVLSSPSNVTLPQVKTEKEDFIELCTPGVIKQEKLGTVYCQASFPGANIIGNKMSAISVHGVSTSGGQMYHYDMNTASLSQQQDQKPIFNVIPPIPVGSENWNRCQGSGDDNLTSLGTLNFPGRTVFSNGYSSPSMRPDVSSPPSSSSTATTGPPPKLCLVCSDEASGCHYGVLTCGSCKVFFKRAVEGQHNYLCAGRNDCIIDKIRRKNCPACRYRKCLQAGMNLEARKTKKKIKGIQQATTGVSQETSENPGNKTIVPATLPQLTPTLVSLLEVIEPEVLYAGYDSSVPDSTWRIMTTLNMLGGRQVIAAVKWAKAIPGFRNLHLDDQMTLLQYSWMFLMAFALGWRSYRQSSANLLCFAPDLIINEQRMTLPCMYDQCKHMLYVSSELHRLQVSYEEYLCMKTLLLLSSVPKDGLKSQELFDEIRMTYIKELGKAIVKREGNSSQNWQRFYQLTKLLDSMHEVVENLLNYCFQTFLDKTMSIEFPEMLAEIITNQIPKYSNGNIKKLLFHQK
# [4] = target: Cytochrome P450 1A2 (Homo sapiens) (UniProt P05177); experiment: p450-cyp1a2 (AID 410; calls by dose curve; further: potency means the concentration at half of the fitted maximal effect;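 on activity change, negative = inhibition: -100% = full effect of reference inhibitor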); details: recombinant CYP1A2, luciferin-ME demethylation, luminescence; series mostly up to 57 µM
# Sequence of Cytochrome P450 1A2 (Homo sapiens) (P05177 whole entry, looked up): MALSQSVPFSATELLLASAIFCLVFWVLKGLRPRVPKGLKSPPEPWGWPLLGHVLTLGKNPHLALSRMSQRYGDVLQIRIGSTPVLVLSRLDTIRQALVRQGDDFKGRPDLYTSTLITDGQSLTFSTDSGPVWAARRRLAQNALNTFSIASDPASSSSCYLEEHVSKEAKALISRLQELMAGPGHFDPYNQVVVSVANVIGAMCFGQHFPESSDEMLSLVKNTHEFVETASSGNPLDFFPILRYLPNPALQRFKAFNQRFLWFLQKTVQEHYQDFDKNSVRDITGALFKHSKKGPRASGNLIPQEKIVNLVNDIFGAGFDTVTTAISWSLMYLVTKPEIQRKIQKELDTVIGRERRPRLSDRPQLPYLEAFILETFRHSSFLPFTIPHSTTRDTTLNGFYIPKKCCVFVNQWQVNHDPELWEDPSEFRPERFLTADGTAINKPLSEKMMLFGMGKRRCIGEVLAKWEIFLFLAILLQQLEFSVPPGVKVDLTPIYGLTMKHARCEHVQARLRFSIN
# Summary of the method: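 20nM CYP1A2, 100uM Luciferin-ME (=Km), 100mM KPO4; cpd 10 min RT; +NADPH regen, 60 min RT; stop/detect 20 min; luminescence. Normalized to furafylline 57 uM = full inhibition.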
smiles,measurement,setting,value
CN1[C@H]2CC(OC(=O)[C@@H](CO)c3ccccc3)C[C@H]1[C@H]1O[C@H]12 (stereo not given in full),"activity change, negative = inhibition",[1],-45.8% (active)
same,"activity, negative = inhibition",[2]; at 17.2 µM (top of the series),-3.14%
COc1cc2ncnc(Nc3cccc(Br)c3)c2cc1OC,Potency,[3],> 46 µM
COc1cc2c(cc1OC)[C@@H]1C(=O)c3ccc4c(c3O[C@@H]1CO2)C=CC(C)(C)O4,Potency,[4],15.8 µM (active)
same,Potency,[3],> 46 µM
O=C(O)C=Cc1ccc(Cn2ccnc2)cc1,Potency,[3],> 46 µM
CCOC(=O)C1=C(C)NC(=S)NC1c1cccc(O)c1 (stereo not given),Potency,[4],39.8 µM (active)
same,Potency,[3],> 46 µM
CN(N=O)C(=O)N[C@H]1C(O)OC(CO)[C@@H](O)[C@H]1O (stereo not given in full),Potency,[4],inactive
same,Potency,[3],> 46 µM
CC(Oc1ccc(O)cc1)(P(=O)(O)O)P(=O)(O)O,Potency,[4],inactive
same,Potency,[3],> 46 µM
COc1cc2c(cc1O)CCC1C2CC[C@@]2(C)C1CC[C@@H]2O (stereo not given in full),Potency,[3],> 46 µM
CN(C)CC[C@H](c1ccc(Cl)cc1)c1ccccn1,Potency,[4],inactive
same,"activity, negative = inhibition",[2]; at 17.2 µM (top of the series),1.79%
same,"activity, negative = inhibition",[2]; at 38 µM (top of the series),2.96%
same,Potency,[3],> 46 µM and > 20.6 µM
CC(C)[C@H](CO)Nc1nc(Nc2cccc(Cl)c2)c2ncn(C(C)C)c2n1,Potency,[4],2 µM (active) and 316 nM (active)
same,"activity, negative = inhibition",[2]; at 38 µM (top of the series),-81.5% (active)
same,Potency,[3],> 46 µM
